According to the supplement of paper PMC10849652:
The full data set covers some 8,800 targets. This sample favours those with a hit. About 0.5% of all pairs of compound and target were hits.

How the values were obtained:
Assay in all cases: log2 fold change, soluble protein after heating vs DMSO (PISA); higher = thermal stabilisation; K562 lysate, 10 uM; active = over 0.2 and 3.5 SD of the protein, either way, in both replicates (recomputed)
[1] = compound: C=CC(=O)N1CCC[C@@H](n2nc(-c3ccc(Oc4ccccc4)cc3)c3c(N)ncnc32)C1 [ibrutinib]
Method in brief: (§1)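 Pellets of K562 cells were dounce-homogenised in PBS pH 7.4 with 1 mM MgCl2, and the crude extract was held at 1 mg/mL protein for a 30 min treatment with 10 μM compound. Aliquots were heated for 3 min over 48°C-58°C and pooled before NP-40 was added to 0.5% at 4°C. The supernatant from 21,000xg for 90 min was quantified by TMTpro 16plex LC-MS/MS with channel sums equalised. Values are reported from duplicates as log-two fold change in thermal stability relative to solvent controls.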

[2] = compound: CC(=O)c1cnc2ccc(-c3cc(Cl)c(O)c(Cl)c3)nc2c1N[C@H]1CC[C@H](CN(C)C)CC1
Method in brief: as §1

[3] = compound: CC(C)(C)Cn1c(N)nc2ccc(-c3[nH]c(C(C)(C)C)nc3-c3ccc(F)cc3)nc21 [ralimetinib]
Method in brief: as §1

[4] = compound: CC(C)(O)CC(=O)NCCn1ccc2ncnc(Nc3ccc(Oc4cccc(C(F)(F)F)c4)c(Cl)c3)c21
Method in brief: as §1

[5] = compound: CC(C)C1=C2N=C(C=C(N2N=C1)NCC3=CC=CC=C3)NCCCCCCN
Method in brief: as §1

[6] = compound: CC1=C(C(CC(=O)N1)C2=CC=C(C=C2)C(F)(F)F)C(=O)NC3=C(C=C4C(=C3)C=NN4)F
Method in brief: as §1

[7] = compound: CC1=C(C2=C(C=C1)C(=O)C3=CC=CC=C3N2CCCN)C
Method in brief: as §1

[8] = compound: CC1=C(C=C(C=C1)NC(=O)C2=CC(=CC=C2)C(C)(C)C#N)NC3=CC4=C(C=C3)N=CN(C4=O)C
Method in brief: as §1

[9] = compound: CC1=C(C=C(C=C1)NC(=O)C2=CC(=CC=C2)N(C)C)NC(=O)C3=CC=C(C=C3)O
Method in brief: as §1

[10] = compound: CC1=CC=C(C=C1)SC2=C3C=C(SC3=CN=C2)C(=O)N
Method in brief: as §1

Measured: log2 fold change

PDE4DIP isoform 4 (UniProt Q5VU43)
Chain of UniProt Q5VU43 (Q5VU43 whole entry, looked up): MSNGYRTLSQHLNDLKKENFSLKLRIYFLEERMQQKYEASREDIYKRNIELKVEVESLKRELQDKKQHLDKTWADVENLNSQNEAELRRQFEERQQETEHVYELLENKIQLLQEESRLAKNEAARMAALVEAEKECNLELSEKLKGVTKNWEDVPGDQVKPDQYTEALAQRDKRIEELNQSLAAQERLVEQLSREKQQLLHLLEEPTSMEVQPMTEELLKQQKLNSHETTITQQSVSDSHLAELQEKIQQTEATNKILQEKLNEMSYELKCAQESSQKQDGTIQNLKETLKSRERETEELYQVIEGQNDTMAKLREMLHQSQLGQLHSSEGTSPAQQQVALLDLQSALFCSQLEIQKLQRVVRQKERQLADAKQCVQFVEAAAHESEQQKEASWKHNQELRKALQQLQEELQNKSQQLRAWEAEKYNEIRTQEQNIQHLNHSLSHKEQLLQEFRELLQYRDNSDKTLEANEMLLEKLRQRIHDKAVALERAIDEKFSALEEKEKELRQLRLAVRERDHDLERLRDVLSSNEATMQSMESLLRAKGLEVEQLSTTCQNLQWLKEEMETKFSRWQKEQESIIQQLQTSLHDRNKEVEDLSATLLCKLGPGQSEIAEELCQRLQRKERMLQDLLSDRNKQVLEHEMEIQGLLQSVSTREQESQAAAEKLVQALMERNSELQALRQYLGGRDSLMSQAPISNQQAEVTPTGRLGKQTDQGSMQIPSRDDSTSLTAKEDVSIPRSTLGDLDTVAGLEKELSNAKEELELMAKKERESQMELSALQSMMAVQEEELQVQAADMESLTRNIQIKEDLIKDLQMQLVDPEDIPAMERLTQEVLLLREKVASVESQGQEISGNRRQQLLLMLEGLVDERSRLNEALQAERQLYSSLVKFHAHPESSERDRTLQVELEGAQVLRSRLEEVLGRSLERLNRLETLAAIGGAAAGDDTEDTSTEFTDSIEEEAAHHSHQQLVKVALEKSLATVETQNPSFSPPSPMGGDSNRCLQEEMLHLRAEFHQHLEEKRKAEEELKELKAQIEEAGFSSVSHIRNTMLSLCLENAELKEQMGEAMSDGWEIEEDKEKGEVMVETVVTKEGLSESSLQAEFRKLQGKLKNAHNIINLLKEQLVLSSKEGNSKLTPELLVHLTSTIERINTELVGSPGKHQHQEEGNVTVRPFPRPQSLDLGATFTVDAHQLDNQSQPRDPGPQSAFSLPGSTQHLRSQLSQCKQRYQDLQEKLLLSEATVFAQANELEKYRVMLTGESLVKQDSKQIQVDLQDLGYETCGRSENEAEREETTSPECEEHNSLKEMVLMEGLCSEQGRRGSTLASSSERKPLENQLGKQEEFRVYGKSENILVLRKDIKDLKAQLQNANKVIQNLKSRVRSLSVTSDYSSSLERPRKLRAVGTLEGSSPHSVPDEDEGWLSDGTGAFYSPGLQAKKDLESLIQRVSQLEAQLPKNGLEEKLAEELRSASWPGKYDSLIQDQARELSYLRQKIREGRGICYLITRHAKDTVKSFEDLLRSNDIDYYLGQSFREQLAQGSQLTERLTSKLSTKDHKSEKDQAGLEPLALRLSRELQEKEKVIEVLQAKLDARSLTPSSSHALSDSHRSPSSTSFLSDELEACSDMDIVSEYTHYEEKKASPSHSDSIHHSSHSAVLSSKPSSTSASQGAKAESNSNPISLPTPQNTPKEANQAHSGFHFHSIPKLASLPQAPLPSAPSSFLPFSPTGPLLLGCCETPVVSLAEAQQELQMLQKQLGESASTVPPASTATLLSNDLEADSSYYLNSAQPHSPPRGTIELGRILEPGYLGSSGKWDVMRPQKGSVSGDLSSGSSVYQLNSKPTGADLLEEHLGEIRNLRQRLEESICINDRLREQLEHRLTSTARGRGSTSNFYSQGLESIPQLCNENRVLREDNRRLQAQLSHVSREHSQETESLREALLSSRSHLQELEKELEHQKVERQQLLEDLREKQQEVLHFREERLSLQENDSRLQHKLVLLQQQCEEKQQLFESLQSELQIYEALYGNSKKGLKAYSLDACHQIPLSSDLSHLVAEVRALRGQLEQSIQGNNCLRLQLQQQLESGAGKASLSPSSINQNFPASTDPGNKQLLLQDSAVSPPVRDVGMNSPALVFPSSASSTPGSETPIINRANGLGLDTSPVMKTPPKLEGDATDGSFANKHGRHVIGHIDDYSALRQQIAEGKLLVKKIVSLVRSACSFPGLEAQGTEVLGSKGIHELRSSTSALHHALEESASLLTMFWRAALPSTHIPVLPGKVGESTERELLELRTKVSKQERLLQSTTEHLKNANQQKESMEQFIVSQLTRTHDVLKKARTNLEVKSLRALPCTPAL
inactive: [1] 0.249 | [2] -0.021 | [3] 0.02 | [4] -0.03 | [5] -0.061 | [6] -0.032 | [7] 0.006 | [8] 0.054 | [9] -0.033 | [10] 0.017

PDF (UniProt Q9HBH1)
Chain of UniProt Q9HBH1 (Q9HBH1 whole entry, looked up): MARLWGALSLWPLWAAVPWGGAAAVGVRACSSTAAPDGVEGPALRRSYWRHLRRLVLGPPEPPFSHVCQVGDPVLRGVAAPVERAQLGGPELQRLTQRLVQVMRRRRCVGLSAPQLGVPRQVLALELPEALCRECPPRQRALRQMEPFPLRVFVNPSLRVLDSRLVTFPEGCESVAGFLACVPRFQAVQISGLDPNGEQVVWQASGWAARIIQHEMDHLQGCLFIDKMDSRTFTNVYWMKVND
inactive: [1] 0.054 | [2] 0.016 | [3] -0.014 | [4] 0.066 | [5] 0.001 | [6] 0.01 | [7] 0.07 | [8] 0.048 | [9] -0.018 | [10] 0.059

PTMA isoform 2 (UniProt P06454)
inactive: [1] -0.053

PHKA2 (UniProt P46019)
Chain of UniProt P46019 (P46019 whole entry, looked up): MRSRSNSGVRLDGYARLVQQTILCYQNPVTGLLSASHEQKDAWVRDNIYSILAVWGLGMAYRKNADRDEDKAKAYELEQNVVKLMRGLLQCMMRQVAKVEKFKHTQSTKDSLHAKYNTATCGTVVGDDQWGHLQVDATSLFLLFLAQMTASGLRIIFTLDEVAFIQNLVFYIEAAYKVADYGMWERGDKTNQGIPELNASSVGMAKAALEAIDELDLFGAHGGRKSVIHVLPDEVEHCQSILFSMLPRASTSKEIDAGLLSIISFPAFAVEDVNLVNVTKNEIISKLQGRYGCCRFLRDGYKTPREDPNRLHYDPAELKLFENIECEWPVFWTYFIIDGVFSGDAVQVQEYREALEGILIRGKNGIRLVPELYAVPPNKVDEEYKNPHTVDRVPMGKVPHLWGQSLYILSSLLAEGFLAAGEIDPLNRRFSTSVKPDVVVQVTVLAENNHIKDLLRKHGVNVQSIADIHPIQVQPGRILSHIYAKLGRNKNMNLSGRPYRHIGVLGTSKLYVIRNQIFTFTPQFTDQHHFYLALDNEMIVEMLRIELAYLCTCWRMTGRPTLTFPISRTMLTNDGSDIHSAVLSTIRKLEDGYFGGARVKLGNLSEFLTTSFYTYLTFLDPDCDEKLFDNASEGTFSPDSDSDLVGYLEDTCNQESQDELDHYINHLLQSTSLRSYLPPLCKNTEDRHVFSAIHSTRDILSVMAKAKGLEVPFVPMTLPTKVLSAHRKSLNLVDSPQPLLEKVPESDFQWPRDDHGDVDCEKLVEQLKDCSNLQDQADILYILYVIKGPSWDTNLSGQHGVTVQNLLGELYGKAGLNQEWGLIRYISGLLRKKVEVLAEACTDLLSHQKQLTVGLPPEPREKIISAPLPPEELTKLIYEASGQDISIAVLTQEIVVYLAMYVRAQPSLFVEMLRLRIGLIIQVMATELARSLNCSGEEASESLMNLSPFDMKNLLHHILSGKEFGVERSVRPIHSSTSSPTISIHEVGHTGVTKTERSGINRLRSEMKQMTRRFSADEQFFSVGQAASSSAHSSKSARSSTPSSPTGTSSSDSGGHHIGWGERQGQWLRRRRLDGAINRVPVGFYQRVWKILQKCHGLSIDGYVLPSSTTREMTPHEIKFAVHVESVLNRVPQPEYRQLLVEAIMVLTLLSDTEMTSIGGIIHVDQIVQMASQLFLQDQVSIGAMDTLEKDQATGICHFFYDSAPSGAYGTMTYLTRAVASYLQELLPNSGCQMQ
inactive: [1] -0.032 | [2] 0.095 | [3] -0.022 | [4] -0.097 | [5] -0.016 | [6] -0.03 | [7] -0.076 | [8] 0.007 | [9] 0.013 | [10] -0.015

PIP4P2 (UniProt Q8N4L2)
inactive: [1] 0.034 | [2] 0.138 | [3] -0.025 | [4] -0.023 | [5] -0.08 | [6] -0.015 | [7] -0.061 | [8] 0.013 | [9] 0.008 | [10] -0.096

PRKAR2A (UniProt P13861)
inactive: [1] 0.044 | [2] -0.064 | [3] 0.033 | [4] -0.032 | [5] 0.018 | [6] 0.015 | [7] 0.005 | [8] 0 | [9] 0.011 | [10] 0.036

PLEKHA5 isoform 6 (UniProt Q9HAU0)
inactive: [1] 0.075 | [2] 0.003 | [3] -0.004 | [4] -0.001 | [5] 0.069 | [6] -0.013 | [7] -0.033 | [8] 0.028 | [9] 0.022 | [10] -0.036

PLEKHF1 (UniProt Q96S99)
inactive: [1] -0.004 | [2] 0.015 | [3] 0.053 | [4] -0.042 | [5] 0.002 | [6] -0.069 | [7] -0.025 | [8] -0.002 | [9] -0.017 | [10] 0.015

PIP4K2B (UniProt P78356)
Chain of UniProt P78356 (P78356 whole entry, looked up): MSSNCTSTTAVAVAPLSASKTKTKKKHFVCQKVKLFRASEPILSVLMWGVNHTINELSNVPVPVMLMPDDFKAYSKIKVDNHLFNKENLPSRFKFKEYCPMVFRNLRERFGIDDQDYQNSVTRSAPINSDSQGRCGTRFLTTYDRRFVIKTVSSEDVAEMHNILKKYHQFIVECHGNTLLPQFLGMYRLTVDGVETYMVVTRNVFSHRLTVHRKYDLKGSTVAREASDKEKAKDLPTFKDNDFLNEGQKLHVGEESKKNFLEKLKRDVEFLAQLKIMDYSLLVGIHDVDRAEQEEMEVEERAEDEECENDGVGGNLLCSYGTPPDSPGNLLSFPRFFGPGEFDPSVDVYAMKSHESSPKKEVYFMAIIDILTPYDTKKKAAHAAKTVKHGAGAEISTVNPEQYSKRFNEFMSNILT
inactive: [1] -0.002 | [2] 0.043 | [3] 0.016 | [4] 0.023 | [5] -0.032 | [6] -0.043 | [7] -0.022 | [8] 0.087 | [9] -0.044 | [10] -0.031

POLD1 (UniProt P28340)
inactive: [1] -0.003 | [2] 0.014 | [3] 0.035 | [4] 0.018 | [5] 0 | [6] 0.005 | [7] -0.012 | [8] 0.005 | [9] 0.02 | [10] -0.032

PPT2 isoform 3 (UniProt Q9UMR5)
inactive: [1] 0.03 | [2] 0.068 | [3] -0.001 | [4] -0.022 | [5] -0.019 | [6] -0.026 | [7] 0.002 | [8] -0.038 | [9] -0.015 | [10] -0.013

PFN1 (UniProt P07737)
inactive: [1] -0.018 | [2] -0.007 | [3] 0.009 | [4] 0.013 | [5] -0.022 | [6] -0.017 | [7] 0.009 | [8] 0.007 | [9] 0 | [10] 0.002

PI4K2A (UniProt Q9BTU6)
inactive: [1] -0.017 | [2] 0.044 | [3] 0.002 | [4] -0.037 | [5] -0.006 | [6] -0.028 | [7] 0.028 | [8] -0.06 | [9] 0 | [10] -0.009

PPIL3 (UniProt Q9H2H8)
Chain of UniProt Q9H2H8 (Q9H2H8 whole entry, looked up): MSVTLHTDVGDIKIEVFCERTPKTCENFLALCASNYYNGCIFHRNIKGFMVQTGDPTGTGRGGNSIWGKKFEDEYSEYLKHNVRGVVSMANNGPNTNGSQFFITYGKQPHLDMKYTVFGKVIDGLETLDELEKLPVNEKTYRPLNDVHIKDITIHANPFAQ
inactive: [1] 0.044 | [2] 0.029 | [3] -0.023 | [4] -0.028 | [5] 0.022 | [6] 0.001 | [7] 0.003 | [8] 0.011 | [9] 0.009 | [10] 0.005

POLR2G (UniProt P62487)
inactive: [1] -0.01 | [2] -0.001 | [3] 0.027 | [4] -0.017 | [5] -0.028 | [6] -0.015 | [7] 0.02 | [8] 0.029 | [9] -0.008 | [10] -0.01

PXMP4 (UniProt Q9Y6I8)
Chain of UniProt Q9Y6I8 (Q9Y6I8 whole entry, looked up): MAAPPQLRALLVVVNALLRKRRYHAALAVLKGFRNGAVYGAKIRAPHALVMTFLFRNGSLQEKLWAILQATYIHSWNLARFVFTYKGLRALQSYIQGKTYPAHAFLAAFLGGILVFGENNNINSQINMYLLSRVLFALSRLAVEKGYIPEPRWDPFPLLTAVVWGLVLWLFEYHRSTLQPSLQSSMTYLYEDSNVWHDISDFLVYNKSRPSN
inactive: [1] -0.022 | [2] 0 | [3] 0.012 | [4] -0.076 | [5] -0.18 | [6] -0.008 | [7] 0.066 | [8] 0.234 | [9] -0.007 | [10] 0.023

PEX2 (UniProt P28328)
inactive: [1] 0.017 | [2] -0.114 | [3] 0.021 | [4] -0.098 | [5] 0.023 | [6] 0.14 | [7] -0.07 | [8] -0.002 | [9] 0.065 | [10] 0.035

PRMT5 (UniProt O14744)
inactive: [1] 0.004 | [2] -0.002 | [3] -0.015 | [4] 0.004 | [5] -0.004 | [6] -0.015 | [7] -0.008 | [8] 0.001 | [9] -0.01 | [10] 0.022

PI4K2B (UniProt Q8TCG2)
inactive: [1] -0.028 | [2] 0.04 | [3] 0.103 | [4] 0.069 | [5] -0.063 | [6] -0.075 | [7] -0.005 | [8] -0.082 | [9] 0.001 | [10] 0.005

PUM1 isoform 3 (UniProt Q14671)
active: [8] -0.435
inactive: [1] -0.034 | [2] 0.009 | [3] 0.003 | [4] -0.031 | [5] -0.035 | [6] 0.032 | [7] 0.044 | [9] 0.049 | [10] 0.014

PRAME (UniProt P78395)
inactive: [1] 0.009 | [2] 0.029 | [3] 0.003 | [4] 0.005 | [5] 0.011 | [6] 0.015 | [7] 0.003 | [8] 0.006 | [9] 0.008 | [10] 0.002

PDCD6IP (UniProt Q8WUM4)
inactive: [1] -0.056 | [2] 0.042 | [3] -0.066 | [4] -0.004 | [5] 0.078 | [6] 0.009 | [7] 0.004 | [8] -0.037 | [9] 0.02 | [10] -0.03

PCBD2 (UniProt Q9H0N5)
inactive: [1] 0.035 | [2] 0.02 | [3] 0.051 | [4] -0.08 | [5] 0.033 | [6] 0.025 | [7] 0.022 | [8] 0.027 | [9] -0.007 | [10] -0.03

PFKP (UniProt Q01813)
inactive: [1] -0.001 | [2] 0.009 | [3] 0.004 | [4] -0.029 | [5] 0.001 | [6] -0.015 | [7] 0.007 | [8] 0.003 | [9] 0.002 | [10] 0.062

POMP (UniProt Q9Y244)
inactive: [1] -0.025 | [2] -0.043 | [3] -0.001 | [4] -0.033 | [5] -0.013 | [6] 0.016 | [7] -0.09 | [8] 0.048 | [9] 0.027 | [10] -0.001

PDCD6IP isoform 2 (UniProt Q8WUM4)
inactive: [1] -0.035 | [2] 0.009 | [3] 0.003 | [4] 0.025 | [5] 0.013 | [6] -0.006 | [7] 0.046 | [8] -0.013 | [9] 0.029 | [10] 0.016

PITRM1 isoform 2 (UniProt Q5JRX3)
inactive: [1] 0.007 | [2] -0.004 | [3] 0.134 | [4] -0.009 | [5] -0.019 | [6] 0.001 | [7] -0.021 | [8] -0.001 | [9] -0.005 | [10] 0.012

PYCR2 (UniProt Q96C36)
inactive: [1] 0.012 | [2] 0.002 | [3] -0.007 | [4] -0.032 | [5] -0.007 | [6] -0.026 | [7] 0.001 | [8] 0.013 | [9] -0.017 | [10] -0.016

PPP2CA (UniProt P67775)
inactive: [1] 0.042 | [2] 0.009 | [3] 0.007 | [4] 0.083 | [5] -0.012 | [6] -0.017 | [7] -0.034 | [8] -0.047 | [9] -0.003 | [10] 0.036

PTGES2 (UniProt Q9H7Z7)
Chain of UniProt Q9H7Z7 (Q9H7Z7 whole entry, looked up): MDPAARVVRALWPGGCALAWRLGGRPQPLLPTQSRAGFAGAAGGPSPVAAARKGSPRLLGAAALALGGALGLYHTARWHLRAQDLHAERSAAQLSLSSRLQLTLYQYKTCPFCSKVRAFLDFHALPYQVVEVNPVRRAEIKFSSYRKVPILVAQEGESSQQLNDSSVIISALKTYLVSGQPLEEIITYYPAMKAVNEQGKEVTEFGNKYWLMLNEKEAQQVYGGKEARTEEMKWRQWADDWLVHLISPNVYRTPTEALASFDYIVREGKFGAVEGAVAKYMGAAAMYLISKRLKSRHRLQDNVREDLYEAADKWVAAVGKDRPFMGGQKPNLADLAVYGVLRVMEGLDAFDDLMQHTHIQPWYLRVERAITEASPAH
inactive: [1] -0.035 | [2] -0.092 | [3] -0.004 | [4] 0.167 | [5] 0.132 | [6] -0.029 | [7] -0.002 | [8] 0.001 | [9] -0.082 | [10] 0.036
